Data taken from ChEMBL document CHEMBL2218924, “A broad activity screen in support of a chemogenomic map for kinase signalling research and drug discovery” (Biochem J, 2013).

Columns and labels:
[1] = molecular target: G protein-coupled receptor kinase 5 (Homo sapiens) (UniProt P34947); conditions: at 1 µM
[2] = molecular target: Vascular endothelial growth factor receptor 3 (Homo sapiens) (UniProt P35916); conditions: at 10 µM
[3] = molecular target: Macrophage colony-stimulating factor 1 receptor (Homo sapiens) (UniProt P07333); conditions: at 1 µM
[4] = molecular target: Macrophage colony-stimulating factor 1 receptor (Homo sapiens) (UniProt P07333); conditions: at 10 µM
[5] = molecular target: Tyrosine-protein kinase Fyn (Homo sapiens) (UniProt P06241); conditions: at 1 µM
[6] = molecular target: Tyrosine-protein kinase Fyn (Homo sapiens) (UniProt P06241); conditions: at 10 µM
[7] = molecular target: T1, Mitogen-activated protein kinase kinase kinase kinase 2 (Homo sapiens) (UniProt Q12851); conditions: at 1 µM
T1 sequence (whole entry): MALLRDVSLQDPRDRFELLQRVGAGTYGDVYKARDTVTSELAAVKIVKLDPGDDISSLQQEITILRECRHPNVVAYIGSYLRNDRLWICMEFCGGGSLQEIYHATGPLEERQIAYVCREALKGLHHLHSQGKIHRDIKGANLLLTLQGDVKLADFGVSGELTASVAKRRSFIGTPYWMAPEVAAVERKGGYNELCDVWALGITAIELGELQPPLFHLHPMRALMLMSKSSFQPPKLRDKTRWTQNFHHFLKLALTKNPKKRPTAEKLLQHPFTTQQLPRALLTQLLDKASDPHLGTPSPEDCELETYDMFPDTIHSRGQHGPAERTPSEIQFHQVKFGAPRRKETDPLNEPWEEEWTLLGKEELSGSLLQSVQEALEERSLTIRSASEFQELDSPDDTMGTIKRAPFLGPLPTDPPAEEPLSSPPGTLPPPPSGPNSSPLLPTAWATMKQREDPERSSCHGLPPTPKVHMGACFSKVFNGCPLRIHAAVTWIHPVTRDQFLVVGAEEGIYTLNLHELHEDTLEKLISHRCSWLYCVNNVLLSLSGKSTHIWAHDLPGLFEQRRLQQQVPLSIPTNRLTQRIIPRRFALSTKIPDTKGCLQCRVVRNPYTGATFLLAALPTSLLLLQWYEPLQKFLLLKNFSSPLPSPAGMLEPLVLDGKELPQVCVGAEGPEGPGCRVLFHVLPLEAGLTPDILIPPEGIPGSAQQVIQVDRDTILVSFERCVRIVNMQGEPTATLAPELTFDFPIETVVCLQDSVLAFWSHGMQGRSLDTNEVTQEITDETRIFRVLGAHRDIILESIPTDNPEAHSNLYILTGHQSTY

[8] = molecular target: T1, Mitogen-activated protein kinase kinase kinase kinase 2 (Homo sapiens); conditions: at 10 µM
[9] = molecular target: G protein-coupled receptor kinase 5 (Homo sapiens) (UniProt P34947); conditions: at 10 µM
[10] = molecular target: G protein-coupled receptor kinase 6 (Homo sapiens) (UniProt P43250); conditions: at 1 µM
[11] = molecular target: G protein-coupled receptor kinase 6 (Homo sapiens) (UniProt P43250); conditions: at 10 µM
[12] = molecular target: T2, Rhodopsin kinase GRK7 (Homo sapiens) (UniProt Q8WTQ7); conditions: at 1 µM
T2 sequence (whole entry): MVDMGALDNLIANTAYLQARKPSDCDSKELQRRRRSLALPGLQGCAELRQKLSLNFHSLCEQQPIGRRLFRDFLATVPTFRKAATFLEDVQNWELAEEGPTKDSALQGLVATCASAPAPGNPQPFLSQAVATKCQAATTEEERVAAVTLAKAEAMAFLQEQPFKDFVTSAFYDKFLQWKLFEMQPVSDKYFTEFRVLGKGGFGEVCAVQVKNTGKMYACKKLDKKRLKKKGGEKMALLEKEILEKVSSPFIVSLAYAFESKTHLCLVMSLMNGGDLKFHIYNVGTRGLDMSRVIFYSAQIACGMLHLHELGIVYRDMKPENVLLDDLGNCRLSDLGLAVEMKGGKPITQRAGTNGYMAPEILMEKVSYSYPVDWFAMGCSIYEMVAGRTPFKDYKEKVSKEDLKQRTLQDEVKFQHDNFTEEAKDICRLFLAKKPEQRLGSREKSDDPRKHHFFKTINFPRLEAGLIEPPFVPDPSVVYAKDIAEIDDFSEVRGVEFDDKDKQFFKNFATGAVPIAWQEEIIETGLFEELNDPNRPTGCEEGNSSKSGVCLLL

[13] = molecular target: T2, Rhodopsin kinase GRK7 (Homo sapiens); conditions: at 10 µM
[14] = molecular target: Glycogen synthase kinase-3 alpha (Homo sapiens) (UniProt P49840); conditions: at 1 µM
[15] = molecular target: Glycogen synthase kinase-3 alpha (Homo sapiens) (UniProt P49840); conditions: at 10 µM
[16] = molecular target: Glycogen synthase kinase-3 beta (Homo sapiens) (UniProt P49841); conditions: at 1 µM
[17] = molecular target: Glycogen synthase kinase-3 beta (Homo sapiens) (UniProt P49841); conditions: at 10 µM
[18] = molecular target: Homeodomain-interacting protein kinase 1 (Homo sapiens) (UniProt Q86Z02); conditions: at 1 µM
[19] = molecular target: Homeodomain-interacting protein kinase 1 (Homo sapiens) (UniProt Q86Z02); conditions: at 10 µM
[20] = molecular target: Homeodomain-interacting protein kinase 2 (Homo sapiens) (UniProt Q9H2X6); conditions: at 1 µM
Sequence of Homeodomain-interacting protein kinase 2 (Homo sapiens) (Q9H2X6 whole entry, looked up): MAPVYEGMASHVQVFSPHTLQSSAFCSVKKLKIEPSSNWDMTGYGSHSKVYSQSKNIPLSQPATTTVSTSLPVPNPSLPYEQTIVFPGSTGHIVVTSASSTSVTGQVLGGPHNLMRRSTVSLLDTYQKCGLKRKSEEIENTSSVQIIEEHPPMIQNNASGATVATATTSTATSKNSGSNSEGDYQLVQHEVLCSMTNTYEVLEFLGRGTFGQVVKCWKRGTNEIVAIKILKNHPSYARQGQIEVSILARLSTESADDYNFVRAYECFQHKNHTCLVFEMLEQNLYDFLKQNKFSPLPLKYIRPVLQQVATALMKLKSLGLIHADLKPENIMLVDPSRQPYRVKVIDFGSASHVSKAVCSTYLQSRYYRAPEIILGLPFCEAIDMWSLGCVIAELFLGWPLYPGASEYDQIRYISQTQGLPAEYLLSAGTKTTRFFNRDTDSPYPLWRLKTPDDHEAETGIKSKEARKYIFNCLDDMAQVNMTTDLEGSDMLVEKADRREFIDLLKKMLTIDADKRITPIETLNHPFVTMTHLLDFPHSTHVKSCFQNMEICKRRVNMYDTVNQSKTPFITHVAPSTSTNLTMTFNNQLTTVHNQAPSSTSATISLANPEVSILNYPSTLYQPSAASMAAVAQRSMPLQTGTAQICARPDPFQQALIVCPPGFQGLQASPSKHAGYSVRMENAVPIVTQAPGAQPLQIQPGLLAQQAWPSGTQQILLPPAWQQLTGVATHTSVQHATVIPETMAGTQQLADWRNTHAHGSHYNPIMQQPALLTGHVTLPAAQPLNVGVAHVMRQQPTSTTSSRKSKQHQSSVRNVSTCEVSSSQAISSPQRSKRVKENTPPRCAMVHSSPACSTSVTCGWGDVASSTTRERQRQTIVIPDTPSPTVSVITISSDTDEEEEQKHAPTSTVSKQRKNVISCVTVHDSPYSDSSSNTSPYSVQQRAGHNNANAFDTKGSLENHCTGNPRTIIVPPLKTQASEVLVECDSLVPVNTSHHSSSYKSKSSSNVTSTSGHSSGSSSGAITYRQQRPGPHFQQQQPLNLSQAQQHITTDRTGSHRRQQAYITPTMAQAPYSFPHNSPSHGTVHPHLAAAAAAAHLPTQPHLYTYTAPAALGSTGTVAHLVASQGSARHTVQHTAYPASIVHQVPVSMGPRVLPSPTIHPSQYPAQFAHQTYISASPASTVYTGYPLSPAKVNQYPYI

Sequence of Glycogen synthase kinase-3 alpha (Homo sapiens) (P49840 2-483 limits assumed): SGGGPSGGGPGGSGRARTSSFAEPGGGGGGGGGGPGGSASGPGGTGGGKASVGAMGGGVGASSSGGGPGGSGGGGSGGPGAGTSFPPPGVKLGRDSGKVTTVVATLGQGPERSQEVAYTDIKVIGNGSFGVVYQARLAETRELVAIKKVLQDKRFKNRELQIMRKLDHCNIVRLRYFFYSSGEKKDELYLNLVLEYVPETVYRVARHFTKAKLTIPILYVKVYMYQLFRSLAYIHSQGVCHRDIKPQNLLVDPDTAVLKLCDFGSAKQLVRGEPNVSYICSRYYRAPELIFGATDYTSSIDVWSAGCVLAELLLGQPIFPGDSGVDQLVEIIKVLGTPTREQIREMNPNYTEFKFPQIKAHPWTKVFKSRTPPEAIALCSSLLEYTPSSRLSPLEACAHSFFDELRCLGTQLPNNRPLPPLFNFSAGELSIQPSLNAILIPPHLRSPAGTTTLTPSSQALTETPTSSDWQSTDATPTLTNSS
Sequence of G protein-coupled receptor kinase 5 (Homo sapiens) (P34947 whole entry, looked up): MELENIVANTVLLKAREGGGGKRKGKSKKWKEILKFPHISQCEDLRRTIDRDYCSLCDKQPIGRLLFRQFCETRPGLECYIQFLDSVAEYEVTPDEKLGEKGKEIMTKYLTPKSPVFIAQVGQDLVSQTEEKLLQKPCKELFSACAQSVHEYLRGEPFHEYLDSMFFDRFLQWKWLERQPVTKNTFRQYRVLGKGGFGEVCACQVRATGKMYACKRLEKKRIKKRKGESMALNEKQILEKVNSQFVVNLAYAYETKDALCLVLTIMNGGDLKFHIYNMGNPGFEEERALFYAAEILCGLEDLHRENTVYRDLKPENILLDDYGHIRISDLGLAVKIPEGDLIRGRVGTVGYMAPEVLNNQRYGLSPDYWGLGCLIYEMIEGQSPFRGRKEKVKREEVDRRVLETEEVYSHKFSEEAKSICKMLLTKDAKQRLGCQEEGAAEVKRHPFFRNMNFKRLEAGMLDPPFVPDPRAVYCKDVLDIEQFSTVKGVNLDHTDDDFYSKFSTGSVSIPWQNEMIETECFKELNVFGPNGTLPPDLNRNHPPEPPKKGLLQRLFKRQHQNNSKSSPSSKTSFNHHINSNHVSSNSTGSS
Sequence of Homeodomain-interacting protein kinase 1 (Homo sapiens) (Q86Z02 whole entry, looked up): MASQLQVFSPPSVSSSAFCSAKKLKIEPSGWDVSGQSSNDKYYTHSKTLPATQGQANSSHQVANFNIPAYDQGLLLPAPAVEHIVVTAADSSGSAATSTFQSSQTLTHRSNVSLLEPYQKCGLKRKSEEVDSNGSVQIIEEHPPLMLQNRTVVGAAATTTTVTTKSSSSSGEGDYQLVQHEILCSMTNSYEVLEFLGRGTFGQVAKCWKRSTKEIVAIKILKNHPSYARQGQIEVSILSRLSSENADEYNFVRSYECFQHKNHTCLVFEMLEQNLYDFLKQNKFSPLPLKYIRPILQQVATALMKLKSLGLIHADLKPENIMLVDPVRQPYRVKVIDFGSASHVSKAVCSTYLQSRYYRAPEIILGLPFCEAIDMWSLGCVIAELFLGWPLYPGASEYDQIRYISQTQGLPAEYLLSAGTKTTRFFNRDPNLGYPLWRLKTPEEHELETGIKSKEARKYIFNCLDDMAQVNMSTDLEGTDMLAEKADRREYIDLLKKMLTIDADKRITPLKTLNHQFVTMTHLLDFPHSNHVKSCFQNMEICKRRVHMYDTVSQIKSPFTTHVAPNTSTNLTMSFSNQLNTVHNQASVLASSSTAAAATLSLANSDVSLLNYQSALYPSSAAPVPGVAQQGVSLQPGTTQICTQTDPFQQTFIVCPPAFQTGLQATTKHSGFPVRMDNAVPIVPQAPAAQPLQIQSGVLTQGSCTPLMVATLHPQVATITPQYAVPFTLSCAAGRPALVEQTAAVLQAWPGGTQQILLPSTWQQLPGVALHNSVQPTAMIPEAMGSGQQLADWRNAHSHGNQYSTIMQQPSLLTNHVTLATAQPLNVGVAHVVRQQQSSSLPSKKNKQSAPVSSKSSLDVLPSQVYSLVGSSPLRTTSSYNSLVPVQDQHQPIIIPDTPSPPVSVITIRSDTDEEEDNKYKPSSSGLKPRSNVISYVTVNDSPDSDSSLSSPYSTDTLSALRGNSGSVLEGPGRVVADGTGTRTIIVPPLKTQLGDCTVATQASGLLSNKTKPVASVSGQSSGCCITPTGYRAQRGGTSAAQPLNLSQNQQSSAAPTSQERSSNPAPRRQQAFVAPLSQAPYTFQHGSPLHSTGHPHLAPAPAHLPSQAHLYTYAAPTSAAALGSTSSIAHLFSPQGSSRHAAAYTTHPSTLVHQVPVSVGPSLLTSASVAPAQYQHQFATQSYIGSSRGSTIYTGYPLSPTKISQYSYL
Sequence of Macrophage colony-stimulating factor 1 receptor (Homo sapiens) (P07333 whole entry): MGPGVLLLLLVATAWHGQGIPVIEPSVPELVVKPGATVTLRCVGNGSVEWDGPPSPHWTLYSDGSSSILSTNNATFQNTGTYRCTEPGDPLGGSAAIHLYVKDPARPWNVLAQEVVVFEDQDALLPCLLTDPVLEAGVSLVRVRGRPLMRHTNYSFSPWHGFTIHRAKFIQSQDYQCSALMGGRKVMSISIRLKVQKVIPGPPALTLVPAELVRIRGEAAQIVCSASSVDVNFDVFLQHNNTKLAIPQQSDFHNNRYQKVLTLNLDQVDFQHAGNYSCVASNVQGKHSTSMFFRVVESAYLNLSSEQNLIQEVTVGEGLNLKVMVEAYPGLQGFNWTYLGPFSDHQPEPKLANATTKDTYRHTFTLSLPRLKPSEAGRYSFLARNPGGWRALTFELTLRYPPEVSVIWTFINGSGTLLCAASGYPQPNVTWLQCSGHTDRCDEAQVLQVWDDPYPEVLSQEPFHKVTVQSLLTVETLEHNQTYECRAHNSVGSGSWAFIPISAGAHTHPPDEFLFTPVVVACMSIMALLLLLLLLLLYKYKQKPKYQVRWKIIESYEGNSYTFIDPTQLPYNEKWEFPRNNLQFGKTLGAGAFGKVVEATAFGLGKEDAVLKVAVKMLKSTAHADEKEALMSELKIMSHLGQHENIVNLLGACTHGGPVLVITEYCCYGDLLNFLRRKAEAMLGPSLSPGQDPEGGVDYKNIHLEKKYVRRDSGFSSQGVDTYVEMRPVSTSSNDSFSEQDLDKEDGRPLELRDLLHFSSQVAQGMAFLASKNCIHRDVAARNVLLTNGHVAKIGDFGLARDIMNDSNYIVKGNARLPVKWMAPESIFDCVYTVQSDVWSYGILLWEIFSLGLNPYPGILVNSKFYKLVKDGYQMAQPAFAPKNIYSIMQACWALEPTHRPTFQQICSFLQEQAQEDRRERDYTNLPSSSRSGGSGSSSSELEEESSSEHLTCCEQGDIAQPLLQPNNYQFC
Sequence of Tyrosine-protein kinase Fyn (Homo sapiens) (P06241 2-537 limits assumed): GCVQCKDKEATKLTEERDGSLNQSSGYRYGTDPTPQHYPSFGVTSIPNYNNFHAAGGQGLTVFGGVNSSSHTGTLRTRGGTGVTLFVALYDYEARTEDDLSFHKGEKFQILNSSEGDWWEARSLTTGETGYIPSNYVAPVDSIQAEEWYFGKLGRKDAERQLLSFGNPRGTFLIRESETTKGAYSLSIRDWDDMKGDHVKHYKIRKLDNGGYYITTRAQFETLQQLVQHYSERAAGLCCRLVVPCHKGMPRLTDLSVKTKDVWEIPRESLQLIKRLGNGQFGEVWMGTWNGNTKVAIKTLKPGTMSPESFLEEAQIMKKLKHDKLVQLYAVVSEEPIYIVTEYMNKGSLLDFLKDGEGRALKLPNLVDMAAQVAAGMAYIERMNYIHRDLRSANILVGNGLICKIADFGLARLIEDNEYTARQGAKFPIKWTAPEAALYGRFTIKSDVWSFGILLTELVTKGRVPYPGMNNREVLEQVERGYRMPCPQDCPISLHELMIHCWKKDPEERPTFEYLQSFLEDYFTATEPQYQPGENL

Question: How did the residual activity [1] turn out when `O=C(c1cc2cc(O)ccc2[nH]1)c1cc2cc(O)ccc2[nH]1` was run?
Answer: 79%

Question: What does the source list for `COc1cc(OC)c(/C=C2\C(=O)Nc3ccccc32)c(OC)c1`?
Answer: residual activity [2]: 74%; residual activity [3]: 87%; residual activity [4]: 69%; residual activity [5]: 70%; residual activity [6]: 68%; residual activity [7]: 95%; residual activity [8]: 86%; residual activity [1]: 101%; residual activity [9]: 99%; residual activity [10]: 89%; residual activity [11]: 91%; residual activity [12]: 95%; residual activity [13]: 84%; residual activity [14]: 105%; residual activity [15]: 95%; residual activity [16]: 132%; residual activity [17]: 106%; residual activity [18]: 102%; residual activity [19]: 98%; residual activity [20]: 104%

Question: Which results are given for `O=c1[nH]c2ccccc2n1C1CCN(Cc2ccc(-c3nc4cc5[nH]cnc5cc4nc3-c3ccccc3)cc2)CC1`?
Answer: residual activity [2]: 59%; residual activity [3]: 55%; residual activity [4]: 51%; residual activity [5]: 95%; residual activity [6]: 72%; residual activity [7]: 101%; residual activity [8]: 80%; residual activity [1]: 103%; residual activity [9]: 85%; residual activity [10]: 100%; residual activity [11]: 94%; residual activity [12]: 110%; residual activity [13]: 94%; residual activity [14]: 112%; residual activity [15]: 123%; residual activity [16]: 108%; residual activity [17]: 106%; residual activity [18]: 101%; residual activity [19]: 98%; residual activity [20]: 98%

Question: With `CC(C)(C)c1cc(C=C(C#N)C#N)cc(Br)c1O` as the molecule, how does the residual activity [2] read?
Answer: 83%

Question: What about the residual activity [3] of the same molecule?
Answer: 97%

Question: What about the residual activity [4] of the same molecule?
Answer: 76%

Question: And the residual activity [6]?
Answer: 15%

Question: And the residual activity [7]?
Answer: 113%

Question: And the residual activity [1]?
Answer: 120%

Question: And the residual activity [9]?
Answer: 100%

Question: What about the residual activity [10] of the same molecule?
Answer: 106%

Question: And the residual activity [11]?
Answer: 104%

Question: And the residual activity [12]?
Answer: 113%

Question: And the residual activity [13]?
Answer: 102%

Question: What about the residual activity [14] of the same molecule?
Answer: 117%

Question: What about the residual activity [15] of the same molecule?
Answer: 74%

Question: What about the residual activity [16] of the same molecule?
Answer: 106%

Question: What about the residual activity [17] of the same molecule?
Answer: 96%

Question: And the residual activity [18]?
Answer: 107%

Question: What about the residual activity [19] of the same molecule?
Answer: 104%

Question: What about the residual activity [20] of the same molecule?
Answer: 101%

Question: `COc1cc2nccc(Oc3ccc(NC(=O)Nc4cc(C)on4)c(Cl)c3)c2cc1OC` was tested. Which residual activity [1] did it give?
Answer: 105%

Question: What does the source list for `CCn1cnc2c(Nc3cccc(Cl)c3)nc(N[C@@H]3CCCC[C@@H]3N)nc21`?
Answer: residual activity [2]: 2%; residual activity [3]: 54%; residual activity [4]: 11%; residual activity [5]: 8%; residual activity [6]: 0%; residual activity [7]: 43%; residual activity [8]: 7%; residual activity [1]: 96%; residual activity [9]: 66%; residual activity [10]: 91%; residual activity [11]: 68%; residual activity [12]: 74%; residual activity [13]: 24%; residual activity [14]: 123%; residual activity [15]: 119%; residual activity [16]: 132%; residual activity [17]: 136%; residual activity [19]: 81%; residual activity [20]: 85%

Question: For `O=C1c2ccccc2-c2nc3nnnn3nc21`, which residual activity [2] is on record?
Answer: 70%

Question: What about the residual activity [1] of the same molecule?
Answer: 107%

Question: What about the residual activity [9] of the same molecule?
Answer: 77%

Question: What about the residual activity [14] of the same molecule?
Answer: 101%

Question: What about the residual activity [15] of the same molecule?
Answer: 120%

Question: What about the residual activity [16] of the same molecule?
Answer: 115%

Question: And the residual activity [17]?
Answer: 101%

Question: How did the residual activity [1] turn out when `O=C(Nc1nc2ccccc2n1CCN1CCOCC1)c1cccc([N+](=O)[O-])c1` was run?
Answer: 107%

Question: How did the residual activity [1] turn out when `O=C1NC(=O)C(c2cn(CCCO)c3ncccc23)=C1c1cnccn1` was run?
Answer: 100%

Question: `CCCCc1c(-c2ccc(OC)cc2)[nH]c2nccnc12` was tested. Which residual activity [1] did it give?
Answer: 88%

Question: How did the residual activity [3] turn out when `COc1ccc2c(c1)/C(=C/c1cnc[nH]1)C(=O)N2` was run?
Answer: 41%

Question: What about the residual activity [4] of the same molecule?
Answer: 14%

Question: What about the residual activity [5] of the same molecule?
Answer: 67%

Question: What about the residual activity [6] of the same molecule?
Answer: 25%

Question: What about the residual activity [7] of the same molecule?
Answer: 23%

Question: What about the residual activity [8] of the same molecule?
Answer: 3%

Question: What about the residual activity [11] of the same molecule?
Answer: 76%

Question: What about the residual activity [13] of the same molecule?
Answer: 42%

Question: And the residual activity [16]?
Answer: 42%

Question: And the residual activity [17]?
Answer: 4%

Question: What about the residual activity [19] of the same molecule?
Answer: 52%

Question: What does the source list for `O=C1NC(=O)c2c1c1c3ccccc3n3c1c1c2c2ccccc2n1C1CCC3O1`?
Answer: residual activity [2]: 2%; residual activity [3]: 30%; residual activity [4]: 26%; residual activity [5]: 81%; residual activity [6]: 75%; residual activity [7]: 20%; residual activity [8]: 10%; residual activity [14]: 15%; residual activity [15]: 3%; residual activity [16]: 40%; residual activity [17]: 23%; residual activity [20]: 42%

Question: For `Nc1nc(Nc2ccc(S(N)(=O)=O)cc2)nn1C(=O)c1c(F)cccc1F`, which residual activity [1] is on record?
Answer: 78%

Question: `CC(C)(C)n1nc(Cc2cccc3ccccc23)c2c(N)ncnc21` was tested. Which residual activity [1] did it give?
Answer: 108%

Question: Which results are given for `CC(C)[C@H](CO)Nc1nc(Nc2cccc(Cl)c2)c2ncn(C(C)C)c2n1`?
Answer: residual activity [2]: 3%; residual activity [3]: 70%; residual activity [4]: 34%; residual activity [5]: 4%; residual activity [6]: -1%; residual activity [7]: 75%; residual activity [8]: 23%; residual activity [1]: 97%; residual activity [9]: 82%; residual activity [12]: 95%; residual activity [13]: 44%; residual activity [16]: 134%; residual activity [17]: 57%; residual activity [18]: 97%; residual activity [19]: 49%; residual activity [20]: 88%

Question: Which residual activity [2] does the source give for `c1cc(-c2cnn3cc(-c4ccc(OCCN5CCCCC5)cc4)cnc23)ccn1` here?
Answer: 0%

Question: What about the residual activity [3] of the same molecule?
Answer: 3%

Question: And the residual activity [4]?
Answer: 1%

Question: And the residual activity [5]?
Answer: 11%

Question: What about the residual activity [6] of the same molecule?
Answer: 1%

Question: And the residual activity [7]?
Answer: 10%

Question: And the residual activity [8]?
Answer: 1%

Question: And the residual activity [10]?
Answer: 101%

Question: What about the residual activity [14] of the same molecule?
Answer: 100%

Question: What about the residual activity [15] of the same molecule?
Answer: 76%

Question: What about the residual activity [18] of the same molecule?
Answer: 85%

Question: What about the residual activity [19] of the same molecule?
Answer: 34%

Question: And the residual activity [20]?
Answer: 62%

Question: Which results are given for `COC(=O)[C@@]1(O)C[C@H]2O[C@]1(C)n1c3ccccc3c3c4c(c5c6ccccc6n2c5c31)C(=O)NC4`?
Answer: residual activity [2]: 1%; residual activity [3]: 2%; residual activity [4]: 1%; residual activity [5]: 4%; residual activity [6]: 0%; residual activity [7]: 0%; residual activity [8]: 1%; residual activity [1]: 40%; residual activity [9]: 5%; residual activity [10]: 36%; residual activity [11]: 5%; residual activity [12]: 4%; residual activity [13]: 4%; residual activity [14]: 14%; residual activity [15]: 3%; residual activity [16]: 29%; residual activity [17]: 10%; residual activity [18]: 78%; residual activity [19]: 15%; residual activity [20]: 22%

Question: For `O=C1Cc2c([nH]c3ccc(Br)cc23)-c2ccccc2N1`, which residual activity [1] is on record?
Answer: 95%
